Rows were chosen to be rich in hits. Some 3.6% of all compounds tested hit in one or more screens of this group.
aSyn yeast inh: qHTS of alpha-syn Inhibitors. Yeast expressing alpha-synuclein, growth rescue, BacTiter-Glo, 24 h. Potency, µM (top dose mostly 46.1 µM), for inactives: at the highest dose growth rescue (activation), hits mostly activators. hit rate 0.14% among 370,000. AID 652106, 2013; note: % of control where 0% means no effect; nearly all actives have a fitted effect of over 65% in size
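Galactose-induced alpha-syn yeast (OD600=0.02, raffinose-pregrown) + pinned cpd, 24 hr, 30 deg C; growth by BacTiter-Glo luminescence. Growth restoration scores as activation.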
MmCpn inh: Inhibitors of TCP-1 ring complex (TRiC) of Methanococcus maripaludis (MmCpn): qHTS; Chaperonin Mm-Cpn (Methanococcus maripaludis); Potency, µM (doses to about 76.9 µM), for inactives: at the highest dose activity, negative = inhibition, most hits filed as inhibitors; purified Mm-Cpn ATPase, ADP Transcreener TR-FRET; hit rate 0.031% among 330,000; note: % is set by controls: 0 for no effect and ±100 for the full control effect; nearly all actives have a fitted effect of over 80% in size
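ATPase turnover read by TR-FRET ADP competition (Eu cryptate antibody/ADP-d2, 665/590 nm): 10uM ATP final, 25nM Mm-CPN final, 30 min 37degC after 10-min compound preincubation, pH 7.4 Tris/KCl/MgCl2/DTT buffer.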
Abeta rescue: qHTS for compounds that reverse cellular toxicity of Amyloid beta (A-beta) peptide in yeast: Primary Screen. hit rate 0.063% among 410,000. Potency, µM (doses to about 46.1 µM), most hits filed as activators. AID 1347071, 2019. yeast expressing A-beta42, growth rescue, OD600, 48 h; response scale: 0% DMSO, 100% iron-clioquinol control; note: nearly all actives have a fitted effect of over 55% in size
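Yeast growth medium received pinned compounds, then yeast cells expressing toxic A-beta were added; plates incubated at 30 C for 48 hr. Growth read as absorbance at 600 nm, normalized to DMSO and equimolar FeCl3 plus clioquinol controls.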
FUS yeast rescue: qHTS for Suppressors of FUS Proteinopathy: Primary screen using FUS-linked yeast assay; Potency, µM (titrated, usually from 76.6 µM), most hits filed as activators; S. cerevisiae FUS-expressing, growth rescue, OD600, 24 h; hit rate 0.24% among 390,000; AID 1347120, 2019;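 note: plate controls were DMSO vehicle for no effect and reference control for full effect; nearly all actives have a fitted effect of over 55% in size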
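Toxicity suppression screen in FUS-yeast. Cells induced with 2% galactose, starting OD 0.005, treated 24hr at 30C with compounds at multiple final concentrations; growth by OD600.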
ClpP mod: qHTS Assay for Activators of ClpP; Potency, µM (titrated, usually from 57.5 µM), for inactives: at the top dose activity change, negative = active; ATP-dependent Clp protease proteolytic subunit (Bacillus subtilis (strain 168)), P80244; hit rate 1.9% among 340,000; purified B. subtilis ClpP, FRET peptide cleavage, 20 min; active = well fitted falling curve with a large enough effect; inconclusive = small, poorly fitted or top-dose-only effect; inactive = no such curve, though single readings can be large or run the other way; note: the source files actives as falling curves though it sought activators and does not explain the sign; nearly all actives have a fitted effect of over 65% in size
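Purified B. subtilis ClpP, 10 microg/mL final in Tris/HCl pH8 with KCl, BSA, glycerol and Tween-20, cleaved an Abz/nitrotyrosine-quenched decapeptide. Fluorescence (ex 320, em 430) was read at 0 and 20 min at room temperature. Delta was normalized to 5.8 microM ADEP and DMSO/no-enzyme controls.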
TDP-43 yeast inh: qHTS of TDP-43 Inhibitors; TDP-43 expressing yeast growth rescue, BacTiter-Glo, 24 h; AID 652104, 2013; hit rate 1.8% among 410,000; Potency, µM (highest dose often 46.1 µM), without a hit: top-dose growth rescue (activation), most hits filed as activators; note: % of control where 0% means no effect; nearly all actives have a fitted effect of over 50% in size
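Yeast expressing TDP-43 (pregrown in raffinose, seeded at OD600=0.02 in galactose medium) exposed to compounds 24 hr at 30 deg C. Growth read by BacTiter-Glo luminescence; rescue of toxicity appears as increased signal.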
Starred values were filed as active, the others as inactive; i = inactive; ? = inconclusive; . = no result given; [ ] = dose if it differs, or a comment. Unless noted, calls come from the whole dose curve; as a rule, active = well fitted curve in the direction sought with a large enough effect; inconclusive = small, poorly fitted or top-dose-only effect, or another doubt; inactive = no such curve, though single readings can be large; an effect the other way counts as inactive or inconclusive. Potency is the fitted concentration of half-maximal effect.

SMILES	aSyn yeast inh	MmCpn inh	Abeta rescue	FUS yeast rescue	ClpP mod	TDP-43 yeast inh
Cc1ccc(S(=O)(=O)NCCc2csc(-c3cccc(F)c3)n2)cc1	.	.	i	i	-18.9%	17.8µM*
COc1cccc2c(=O)c3c(cnn3C)n(C)c12	25.1µM*	-1.3%	?	i	44.9%	?
O=S(=O)(NCC(c1cccs1)S(=O)(=O)c1ccccc1)c1ccc(F)c(C(F)(F)F)c1 (stereo not drawn)	.	.	i	i	-1.8%	?
CCOc1ccc(-c2cc(CCCC(=O)NCCc3cc(OC)c(OC)c(OC)c3)no2)cc1	.	.	i	i	-0.7%	?
CCOC(=O)[C@H]1[C@H]2COc3ccc(Cl)cc3[C@@H]2N2C(=O)c3cc(Br)ccc3NC(=O)[C@@]12C	4.3%	-10.9%	?	?	-0.4%	?
COc1ccccc1/C=C1/C(=O)N(c2ccc([N+](=O)[O-])cc2)N=C1C	-1.3%	1.0%	i	i	-0.7%	-23.9%
COc1ccccc1NC(=O)CN1C(=O)c2cccc3cccc1c23	.	.	i	i	7.4%	?
O=C(NCc1cccc(Cl)c1)c1cccc2c(-c3cccnc3)coc12	16.6%	.	i	?	-3.5%	17.8µM*
CCCCNc1sc(S(=O)(=O)CC)nc1S(=O)(=O)c1ccc(C)cc1	.	.	i	i	-0.5%	10.1%
CCC(COC(=O)Nc1cccc(C)c1)NC(=O)OCC(C)C (stereo not drawn)	4.6%	-0.9%	i	.	10µM*	0.0%
C=CCn1c(SCC(=O)NCc2ccco2)nnc1-c1cccc(N(C)C)c1	-2.1%	.	.	.	-0.2%	.
COC(=O)c1[nH]c2ccccc2c1NC(=O)CN1CCN(C/C=C/c2ccccc2)CC1	-5.3%	-4.4%	i	i	22.4µM*	2.8%
O=C(Nc1nc2c(s1)CCCC2)c1ccc(Br)o1	-28.2%	-6.2%	i	i	-0.4%	18.8%
COc1ccc(N2CCN(C(=O)CCC(=O)N3CCOc4ccc(Cl)cc43)CC2)cc1	9.9%	-1.8%	i	i	-3.3%	15.8µM*
CCCCCc1ccc(-c2nnc(N)s2)cc1	2.9%	-0.4%	i	i	.	?
CCc1nc(N2CCOCC2)c(C#N)c2c1CCCC2	11.8%	-0.9%	i	i	95.0%	5.6%
O=C(Cc1ccccc1)NC1CCCCN(Cc2ccc(Cl)cc2)C1=O (stereo not drawn)	.	.	.	i	.	.
CCOC(=O)C(C(=O)OCC)c1cc(Br)c2noc3c2c1C(=O)c1ccccc1-3	-2.5%	0.6%	i	i	-0.4%	-19.3%
O=C(OCC(=O)N1CCOCC1)c1ccc2ccccc2c1O	5.1%	0.8%	i	.	28.2µM*	0.0%
Cc1cccc(CNC(=O)Cc2csc3ccccc23)c1	20µM*	.	i	i	1.1%	?
Cc1csc2ncc(C(=O)NCc3ccccc3Cl)c(=O)n12	-1.5%	0.7%	i	i	3.6%	22.4µM*
COc1ccc(OC)c(/C=C/c2ccccc2)c1	-10.1%	.	.	.	4.5%	.
Cc1ccc2nc(NC(=O)CSc3nncc(=O)n3N)sc2c1	0.8%	1.5%	i	i	25.1µM*	7.8%
C=CCN1C(=O)[C@@H](CC(=O)N2CCCCC2)[C@]2(C(=O)OC)CCCCC=C12	.	.	.	i	.	.
Cn1c2cc(B(O)O)sc2c2cnn(Cc3c(F)cccc3F)c(=O)c21	.	-0.7%	.	.	.	.
SMILES	aSyn yeast inh	MmCpn inh	Abeta rescue	FUS yeast rescue	ClpP mod	TDP-43 yeast inh
COc1cc(NS(=O)(=O)c2ccc3c(c2)CCN3S(C)(=O)=O)cc(OC)c1	.	.	i	i	0.4%	11.6%
CC(C)c1nc2oc3c(NCc4cccnc4)ncnc3c2c2c1CCC2	0.0%	1.5%	i	i	14.1µM*	23.2%
Cn1c(NCC(O)c2ccccc2)nc2c1c(=O)n(Cc1ccc(Cl)c(Cl)c1)c(=O)n2C (stereo not drawn)	-25.6%	.	i	8.91µM*	-4.3%	-37.7%
COc1ccc(CNC(=O)c2cccc3c(-c4cccnc4)coc23)cc1OC	15.0%	.	i	i	-8.4%	22.9%
COc1ccc(-n2nnnc2C2CCN(S(=O)(=O)c3cccc(Cl)c3C)CC2)cc1	.	.	i	i	1.4%	1.6%
Cn1nc(C(=O)Nc2cccc(C(F)(F)F)c2)c2ccccc2c1=O	8.9%	-0.3%	i	.	-4.9%	11.2µM*
Brc1cccc(Nc2nc(-c3cccnc3)cs2)c1	-7.7%	-2.5%	i	i	1.5%	3.16µM*
COc1ccc(CNC(=O)/C=C/c2cc3c(cc2Br)OCO3)cc1	-9.2%	-6.4%	i	i	25.1µM*	4.6%
Cc1ccnc(-n2c(C)cc(/C=N/NC(=O)COc3cccc4cccnc34)c2C)c1	-0.5%	-0.5%	i	i	14.1µM*	-6.3%
Cc1c(Cl)cccc1N1CC(c2nc3ccccc3n2Cc2ccccc2F)CC1=O (stereo not drawn)	.	.	i	i	-0.1%	25.1µM*
C[n+]1cccc(Br)c1	-0.8%	.	.	.	-1.3%	.
NC(=O)C1CCN(S(=O)(=O)c2cc3c(cc2Cl)NC(=O)CO3)CC1	.	.	i	i	0.2%	5.7%
O=C(c1cc2ccc3cccnc3c2[nH]1)N1CCN(c2ccc(Cl)cc2)CC1	.	.	i	i	32.6%	-6.3%
COC(=O)/C=C/c1cc(F)ccc1S(=O)(=O)Nc1ccccc1	.	.	.	.	-2.3%	.
Cc1ccccc1OCC(=O)Nc1ccc(N2CCN(C(=O)c3ccco3)CC2)cc1	1.8%	0.7%	?	i	-10.8%	15.8µM*
O=C(Nc1ccccc1)OCCCc1ccccc1	0.6%	0.7%	i	i	.	?
CCNc1oc(-c2ccc(COc3ccc(Cl)cc3)o2)nc1C#N	.	.	i	i	-178.6%	6.5%
CC(=O)N1N=C(c2ccccc2)CC1c1ccc(F)cc1 (stereo not drawn)	7.9%	0.6%	i	i	-5.1%	-21.8%
COc1cc(/C=C/C(=O)c2ccc(C)cc2)ccc1OCC#N	0.3%	-0.8%	i	.	-2.3%	20µM*

Screening results deposited in PubChem BioAssay by National Center for Advancing Translational Sciences (NCATS).
